This is an account of results in paper PMC7862700, “An all-to-all approach to the identification of sequence-specific readers for epigenetic DNA modifications on cytosine”.

What all share (test): DAPPL (digital affinity profiling via proximity ligation, sequencing); 10 mM Tris-HCl pH 7.5, 50 mM NaCl, 1 mM DTT, 4% glycerol, room temperature, 30 min; GST-TFs on glutathione beads, 16-mer random dsDNA library, 0.1% formaldehyde crosslink after washing; high values mean tight binding
Conditions in all cases: protein: recombinant; tags: N-terminal GST; dsDNA, one strand shown

The target of one assay is T1, ERF (Homo sapiens, UniProt P50548 1-548).
T1 sequence: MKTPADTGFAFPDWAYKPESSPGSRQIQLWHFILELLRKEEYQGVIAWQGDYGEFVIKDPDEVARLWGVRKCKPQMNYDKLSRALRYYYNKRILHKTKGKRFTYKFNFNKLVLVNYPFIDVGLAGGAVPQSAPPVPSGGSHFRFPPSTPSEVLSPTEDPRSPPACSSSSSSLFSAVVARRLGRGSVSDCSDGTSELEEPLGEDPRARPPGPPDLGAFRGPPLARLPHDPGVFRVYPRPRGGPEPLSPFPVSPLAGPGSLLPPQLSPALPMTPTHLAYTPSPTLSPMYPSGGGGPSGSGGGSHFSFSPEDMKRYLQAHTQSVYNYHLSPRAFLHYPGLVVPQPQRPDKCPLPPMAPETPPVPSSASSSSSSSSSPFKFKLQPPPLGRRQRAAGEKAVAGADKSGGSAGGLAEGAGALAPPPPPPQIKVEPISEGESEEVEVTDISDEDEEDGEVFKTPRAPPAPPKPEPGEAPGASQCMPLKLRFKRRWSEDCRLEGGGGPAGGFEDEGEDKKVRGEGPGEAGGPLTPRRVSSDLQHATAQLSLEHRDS
An outline of the steps: (§1)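 Binding signal is each hexamer's read frequency for a factor divided by its frequency in the tag-only sample. The factors were GST-fused human transcription factors from yeast, captured on glutathione beads, DNA-barcoded and pooled with that sample. Pools were incubated with 200 nmole of a random double-stranded 16-mer DNA library in Tris/NaCl/DTT/glycerol buffer at room temperature for 30 min, then washed, crosslinked with 0.1% formaldehyde, proximity-ligated with BsaI/T4 ligase (1 h, 37 °C), PCR-amplified and sequenced on an Illumina NextSeq500.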

The next assay concerns the target T2, ETV3L (Homo sapiens, UniProt Q6ZN32 1-361).
T2 sequence: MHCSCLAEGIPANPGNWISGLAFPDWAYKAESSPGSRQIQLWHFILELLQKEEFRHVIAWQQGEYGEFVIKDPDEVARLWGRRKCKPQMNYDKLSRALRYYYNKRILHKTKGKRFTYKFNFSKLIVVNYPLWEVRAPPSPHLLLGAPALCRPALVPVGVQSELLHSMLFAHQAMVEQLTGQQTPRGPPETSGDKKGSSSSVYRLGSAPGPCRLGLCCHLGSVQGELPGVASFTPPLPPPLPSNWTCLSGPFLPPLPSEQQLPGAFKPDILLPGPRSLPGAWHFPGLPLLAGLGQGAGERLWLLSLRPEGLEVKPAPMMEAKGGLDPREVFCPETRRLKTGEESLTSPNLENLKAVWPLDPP
In outline: as §1

The target of a further assay is T3, ETS2 (Homo sapiens, UniProt P15036 1-469).
T3 sequence: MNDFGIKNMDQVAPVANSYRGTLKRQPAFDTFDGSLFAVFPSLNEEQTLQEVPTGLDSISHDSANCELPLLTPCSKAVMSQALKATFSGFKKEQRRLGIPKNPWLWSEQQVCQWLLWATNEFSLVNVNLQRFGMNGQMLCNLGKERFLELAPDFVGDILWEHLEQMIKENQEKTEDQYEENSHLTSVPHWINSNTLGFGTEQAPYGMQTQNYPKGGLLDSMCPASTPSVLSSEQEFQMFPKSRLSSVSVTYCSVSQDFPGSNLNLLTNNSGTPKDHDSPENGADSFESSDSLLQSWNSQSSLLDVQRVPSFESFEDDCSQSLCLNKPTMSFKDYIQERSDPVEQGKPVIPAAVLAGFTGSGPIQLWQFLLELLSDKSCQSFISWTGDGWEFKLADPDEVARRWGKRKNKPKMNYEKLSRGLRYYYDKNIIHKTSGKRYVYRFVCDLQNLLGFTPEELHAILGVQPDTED
In outline:
as §1

Another assay addresses T4, SPDEF (Homo sapiens, UniProt O95238 1-335).
T4 sequence: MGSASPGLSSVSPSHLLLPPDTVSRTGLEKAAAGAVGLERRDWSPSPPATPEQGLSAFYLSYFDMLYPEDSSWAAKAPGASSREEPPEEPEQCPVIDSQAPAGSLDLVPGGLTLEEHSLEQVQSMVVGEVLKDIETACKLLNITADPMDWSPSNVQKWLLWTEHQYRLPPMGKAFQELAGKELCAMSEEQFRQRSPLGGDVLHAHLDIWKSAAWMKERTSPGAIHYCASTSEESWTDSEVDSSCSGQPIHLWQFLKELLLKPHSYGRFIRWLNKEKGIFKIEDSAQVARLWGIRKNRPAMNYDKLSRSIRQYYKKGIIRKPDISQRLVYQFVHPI
In outline: as §1

For the next assay, the target named is T5, ETV7 (Homo sapiens, UniProt Q9Y603 1-341).
T5 sequence: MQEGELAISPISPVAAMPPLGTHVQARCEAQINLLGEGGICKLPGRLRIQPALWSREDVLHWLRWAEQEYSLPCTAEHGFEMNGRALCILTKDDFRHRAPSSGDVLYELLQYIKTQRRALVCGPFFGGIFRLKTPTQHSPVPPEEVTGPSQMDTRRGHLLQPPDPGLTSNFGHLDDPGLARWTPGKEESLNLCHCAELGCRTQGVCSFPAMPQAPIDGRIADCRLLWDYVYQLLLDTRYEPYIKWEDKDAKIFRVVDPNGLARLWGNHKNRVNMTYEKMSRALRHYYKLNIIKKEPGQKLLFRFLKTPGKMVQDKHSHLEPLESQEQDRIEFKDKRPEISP
An outline of the steps: as §1

A further assay addresses T6, ELF5 (Homo sapiens, UniProt Q9UKW6-2 1-255).
T6 sequence: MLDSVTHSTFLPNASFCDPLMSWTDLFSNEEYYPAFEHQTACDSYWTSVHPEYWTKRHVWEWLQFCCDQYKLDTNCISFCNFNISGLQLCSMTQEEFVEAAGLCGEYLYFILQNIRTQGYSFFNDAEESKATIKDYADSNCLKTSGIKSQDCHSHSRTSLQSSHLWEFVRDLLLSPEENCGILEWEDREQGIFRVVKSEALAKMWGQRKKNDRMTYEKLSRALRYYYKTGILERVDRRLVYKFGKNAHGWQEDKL
An outline of the steps:
as §1

The next assay deals with T7, ETV3 (Homo sapiens, UniProt P41162-2 1-143).
T7 sequence: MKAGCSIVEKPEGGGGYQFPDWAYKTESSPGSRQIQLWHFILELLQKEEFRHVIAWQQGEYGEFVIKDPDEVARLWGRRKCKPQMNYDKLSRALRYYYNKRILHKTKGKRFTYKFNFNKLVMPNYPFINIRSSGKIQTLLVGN
An outline of the steps:
as §1

For the next assay, the target named is ETV6 (Homo sapiens, UniProt P41212 1-452). In outline:
as §1

Sequence of ETV6 (P41212 whole entry): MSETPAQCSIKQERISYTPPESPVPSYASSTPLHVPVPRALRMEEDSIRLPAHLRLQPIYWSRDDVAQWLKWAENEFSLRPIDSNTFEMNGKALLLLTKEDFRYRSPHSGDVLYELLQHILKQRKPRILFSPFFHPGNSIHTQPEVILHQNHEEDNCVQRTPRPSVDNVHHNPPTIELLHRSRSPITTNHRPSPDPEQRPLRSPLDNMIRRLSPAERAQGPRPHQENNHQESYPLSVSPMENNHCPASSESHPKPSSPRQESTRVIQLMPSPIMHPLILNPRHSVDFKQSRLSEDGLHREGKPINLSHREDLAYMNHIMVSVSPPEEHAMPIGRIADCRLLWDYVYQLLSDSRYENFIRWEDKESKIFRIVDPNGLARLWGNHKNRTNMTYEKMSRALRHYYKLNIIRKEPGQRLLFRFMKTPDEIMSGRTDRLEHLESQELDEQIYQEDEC

In the case of TTGCAC, the binding signal is 1.3 fold enrichment (6-mer frequency, TF over GST control) in the assay with ERF; 1.38 fold enrichment (6-mer frequency, TF over GST control) with ETV3L; 1.11 fold enrichment (6-mer frequency, TF over GST control) with ETS2; 1.22 fold enrichment (6-mer frequency, TF over GST control) with SPDEF; 1.26 fold enrichment (6-mer frequency, TF over GST control) with ETV7; 1.22 fold enrichment (6-mer frequency, TF over GST control) with ELF5. Moreover, the binding signal in the assay with ETV3 was 1.23 fold enrichment (6-mer frequency, TF over GST control); with ETV6, 1.26 fold enrichment (6-mer frequency, TF over GST control).

With CCCATC, the binding signal in the assay with ERF was 1.25 fold enrichment (6-mer frequency, TF over GST control); with ETV3L, 1.15 fold enrichment (6-mer frequency, TF over GST control); with ETS2 it was 1.22 fold enrichment (6-mer frequency, TF over GST control); with SPDEF, 1.07 fold enrichment (6-mer frequency, TF over GST control); in the assay with ETV7 it was 1.08 fold enrichment (6-mer frequency, TF over GST control); in the assay with ELF5 it was 1.21 fold enrichment (6-mer frequency, TF over GST control). Further, the binding signal in the assay with ETV3 was 1.14 fold enrichment (6-mer frequency, TF over GST control); with ETV6, 1.1 fold enrichment (6-mer frequency, TF over GST control).

With GATGCC, the binding signal was 1.36 fold enrichment (6-mer frequency, TF over GST control) in the assay with ERF; 1.39 fold enrichment (6-mer frequency, TF over GST control) with ETV3L; 1.33 fold enrichment (6-mer frequency, TF over GST control) with ETS2; 1.52 fold enrichment (6-mer frequency, TF over GST control) in the assay with SPDEF; 1.27 fold enrichment (6-mer frequency, TF over GST control) with ETV7; 1.35 fold enrichment (6-mer frequency, TF over GST control) with ELF5. The binding signal with ETV3 was 1.39 fold enrichment (6-mer frequency, TF over GST control); in the assay with ETV6, 1.32 fold enrichment (6-mer frequency, TF over GST control).

Regarding CCCTAA, the binding signal was 1.36 fold enrichment (6-mer frequency, TF over GST control) with ERF; 1.32 fold enrichment (6-mer frequency, TF over GST control) in the assay with ETV3L; 1.15 fold enrichment (6-mer frequency, TF over GST control) with ETS2; 1.19 fold enrichment (6-mer frequency, TF over GST control) with SPDEF; 1.14 fold enrichment (6-mer frequency, TF over GST control) with ETV7; 1.19 fold enrichment (6-mer frequency, TF over GST control) with ELF5. Besides, the binding signal with ETV3 was 1.2 fold enrichment (6-mer frequency, TF over GST control); with ETV6 it was 1.08 fold enrichment (6-mer frequency, TF over GST control).

On to CGTCTT, for which the binding signal in the assay with ERF was 1.24 fold enrichment (6-mer frequency, TF over GST control); with ETV3L, 1.4 fold enrichment (6-mer frequency, TF over GST control); with ETS2 it was 1.4 fold enrichment (6-mer frequency, TF over GST control); with SPDEF, 1.48 fold enrichment (6-mer frequency, TF over GST control); in the assay with ETV7 it was 1.41 fold enrichment (6-mer frequency, TF over GST control); in the assay with ELF5, 1.5 fold enrichment (6-mer frequency, TF over GST control). The binding signal in the assay with ETV3 was 1.44 fold enrichment (6-mer frequency, TF over GST control); with ETV6, 1.5 fold enrichment (6-mer frequency, TF over GST control).

TGTAAA: the binding signal with ERF is 1.23 fold enrichment (6-mer frequency, TF over GST control); in the assay with ETV3L it was 1.22 fold enrichment (6-mer frequency, TF over GST control); with ETS2 it was 1.24 fold enrichment (6-mer frequency, TF over GST control); in the assay with SPDEF, 1.16 fold enrichment (6-mer frequency, TF over GST control); with ETV7, 1.13 fold enrichment (6-mer frequency, TF over GST control); with ELF5, 1.1 fold enrichment (6-mer frequency, TF over GST control). Moreover, the binding signal with ETV3 was 1.2 fold enrichment (6-mer frequency, TF over GST control); with ETV6 it was 1.03 fold enrichment (6-mer frequency, TF over GST control).

For the sequence TGAAAA, the binding signal in the assay with ERF is 1.04 fold enrichment (6-mer frequency, TF over GST control); in the assay with ETV3L it was 1.07 fold enrichment (6-mer frequency, TF over GST control); with ETS2 it was 1.11 fold enrichment (6-mer frequency, TF over GST control); in the assay with SPDEF it was 1.01 fold enrichment (6-mer frequency, TF over GST control); with ETV7, 1.07 fold enrichment (6-mer frequency, TF over GST control); with ELF5 it was 1.06 fold enrichment (6-mer frequency, TF over GST control).
